Experimental data: the supplement of paper PMC6555819

Key:
Assay in all cases: PBM binding z-score (relative to random genomic background probes); higher = stronger binding; sequences stand for … in GC…GCGATTGACAGCGTAGAATGAAGG
[1] = tested on: FXR:RXRa (NR concentration 270 nM, RXRa partner concentration 90 nM)
In short: (§1)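 Custom Agilent 4×180K protein-binding microarrays carried double-stranded probes, each with a 34-nt variable region. These regions held direct-repeat seeds, single-nucleotide variants, half-site ablations and random human genomic background sequences. Ligand-free nuclear receptor dimers were incubated on the arrays for 1 h, antibodies against each partner (one per run) detected binding, and scanned fluorescence was regression-normalized. Binding z-scores take the random background probes as reference.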

[2] = tested on: LXRa:RXRa (NR concentration 270 nM, RXRa partner concentration 90 nM)
In short: as §1

[3] = tested on: LXRa homodimer (NR concentration 270 nM)
In short: as §1

[4] = tested on: LXRb:RXRa (NR concentration 270 nM, RXRa partner concentration 90 nM)
In short: as §1

[5] = tested on: LXRb homodimer (NR concentration 270 nM)
In short: as §1

[6] = tested on: PPARa:RXRa (NR concentration 270 nM, RXRa partner concentration 90 nM)
In short: as §1

[7] = tested on: PPARg:RXRa (NR concentration 180 nM, RXRa partner concentration 90 nM)
In short: as §1

[8] = tested on: PPARg:RXRa 270nM:90nM, anti-RXR (NR concentration 270 nM, RXRa partner concentration 90 nM)
In short: as §1

[9] = tested on: PPARg:RXRa 30nM:10nM, anti-RXR (NR concentration 30 nM, RXRa partner concentration 10 nM)
In short: as §1

[10] = tested on: PPARg:RXRa 90nM:30nM, anti-RXR (NR concentration 90 nM, RXRa partner concentration 30 nM)
In short: as §1

[11] = tested on: PPARg:RXRa DBDmut IVT, anti-RXR (DBD mutation: RXRa K156A/R161A, NR concentration 270 nM, RXRa partner concentration 90 nM)
In short: as §1

[12] = tested on: PPARg:RXRa IVT, anti-PPARg (NR concentration 270 nM, RXRa partner concentration 90 nM)
In short: as §1

[13] = tested on: PPARg DBDmut:RXRa IVT, anti-PPARg (DBD mutation: PPARg1 K132A/R137A, NR concentration 270 nM, RXRa partner concentration 90 nM)
In short: as §1

[14] = tested on: PPARg DBDmut IVT, anti-PPARg (DBD mutation: PPARg1 K132A/R137A, NR concentration 270 nM)
In short: as §1

[15] = tested on: PPARg homodimer (NR concentration 180 nM)
In short: as §1

[16] = tested on: PXR:RXRa (NR concentration 270 nM, RXRa partner concentration 90 nM)
In short: as §1

[17] = tested on: PXR homodimer (NR concentration 270 nM)
In short: as §1

[18] = tested on: RARa:RXR (NR concentration 270 nM, RXRa partner concentration 90 nM)
In short: as §1

[19] = tested on: RARa homodimer (NR concentration 270 nM)
In short: as §1

[20] = tested on: RARb:RXRa (NR concentration 270 nM, RXRa partner concentration 90 nM)
In short: as §1

Sequence	PBM binding z-score [1]	PBM binding z-score [2]	PBM binding z-score [3]	PBM binding z-score [4]	PBM binding z-score [5]	PBM binding z-score [6]	PBM binding z-score [7]	PBM binding z-score [8]	PBM binding z-score [9]	PBM binding z-score [10]	PBM binding z-score [11]	PBM binding z-score [12]	PBM binding z-score [13]	PBM binding z-score [14]	PBM binding z-score [15]	PBM binding z-score [16]	PBM binding z-score [17]	PBM binding z-score [18]	PBM binding z-score [19]	PBM binding z-score [20]
ATATGTAGGTTAGCTGGGGGCATTCAGACTAGGC	0.978	3.73	0.963	4.51	9.63	4.09	4.83	4.61	2.3	3.72	6.79	6.14	4.18	5.68	1.96	4.39	1.88	2.5	1.27	2.25
ATCTCTAGGTAGAAGTTCAGTGAATCCCGAGGAT	0.0471	0.223	0.0969	0.0752	0.257	2.6	4.33	5.62	4.14	5.52	0.0712	1.23	0.95	0.43	0.271	0.947	1	0.436	0.785	1.07
CAGCTTAGGTCAGGGCCAGTATAGGAGGAACGTT	2.21	1.3	-0.0157	0.814	-0.56	2.17	0.606	0.732	-0.0225	0.447	1.28	0.782	-0.279	-1.2	1.34	0.726	0.0136	1.68	0.556	3.79
GCGACTGGGGCATCAGCAGCTTACCATAACTTAA	-0.818	-0.694	-0.417	-0.0189	-1.2	0.137	0.465	0.329	-0.116	-0.198	4.14	2.77	-0.78	-0.628	-0.268	-0.462	-0.432	-0.454	-0.449	0.116
CTGGAAAGGTCGGTTGAGGTGAGTATACGGATAA	2.81	1.32	0.136	1.12	-0.219	2.57	0.576	0.975	-0.182	0.424	-0.117	0.957	-0.556	0.0614	0.799	3.21	-0.0647	2.05	0.351	2.89
AGAATAAGGTTAAGATCAGGGAAACAGAATACAT	2.47	2.22	0.239	2.09	0.458	3.06	1.75	1.62	0.741	1.19	1.89	1.76	1.42	1.21	1.6	1.18	0.822	1.93	1.11	2.46
ATCGAAAAGTCGTGAGGTGAGTATACAGAAAGGC	0.379	0.127	-0.461	-0.0752	-0.13	0.351	0.623	-0.104	0.404	0.0436	-0.639	0.331	0.929	1	0.473	0.0533	-0.117	0.486	0.556	0.552
CCTACTGGGCCACGAAGGGTCATTGATTCAGTGA	2.42	2.97	0.54	2.41	-0.798	3.68	3.11	3.45	1.17	2.58	4.42	5.28	-0.0977	-1.2	1.51	3.23	0.0111	3.46	0.673	2.82
ATATGTAGGTTACATCCGGGTAATTCAGGCTATG	0.626	5.83	1.24	3	0.708	3.26	5.44	4.35	1.75	3.32	7.57	7.21	4.3	3.2	1.34	0.541	0.614	1.19	0.484	1.22
